Activity calls are given as the source filed them. The calls were made as follows: active = hit-call score of the fitted dose curve at least 0.9, where 1 is the maximum; inactive = score below 0.9.

Experiment [1] is described as follows: ATG_GLI_CIS: Attagene CIS-FACTORIAL HepG2 Assay for human Zinc Finger Protein GLI1 (AID 2282945). Particulars: HepG2, Attagene cis-factorial reporter mRNA, GLI element; actives raise or lower the signal. In a few lines:
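Transiently transfected HepG2 cells report endogenous transcription factor activity via cis-element-driven reporter units. After 24 h compound exposure, reporter mRNA was measured by RT-PCR with capillary electrophoresis; bidirectional fitting against DMSO baseline.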

Experiment [2] is described as follows: ATG_ISRE_CIS: Attagene CIS-FACTORIAL HepG2 Assay for human Interferon Regulatory Factor 1 (IRF1) binding to an Interferon-Stimulated Response Element (ISRE) (AID 2282948). Particulars: HepG2 ISRE cis-reporter (Attagene), mRNA transcription readout; actives raise or lower the signal. In a few lines:
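HepG2 cells transiently transfected with multiplexed cis-promoter reporter units; after 24 h compound exposure, reporter mRNA quantified by RT-PCR, FAM labelling, HpaI digestion and capillary electrophoresis. Bidirectional fit versus DMSO baseline.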

Experiment [3] can be described thus: ATG_M_32_CIS: Attagene CIS-FACTORIAL HepG2 Assay for M32 Transcription Factor (Internal Marker) (AID 2282949).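 Also: background control marker of the multiplexed CIS panel rather than a real target.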 Particulars: HepG2 Attagene cis-factorial M32 reporter, mRNA; actives raise or lower the signal. In a few lines: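 Following 24 h chemical exposure of HepG2 cells transiently expressing cis-promoter reporter constructs, reporter transcript levels were determined by RT-PCR with fluorescent labelling and capillary electrophoresis, then fitted bidirectionally against DMSO.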

The nature of experiment [4]: ATG_M_06_CIS: Attagene CIS-FACTORIAL HepG2 Assay for M06 Transcription Factor (Internal Marker) (AID 2282950). Particulars: HepG2 Attagene CIS-FACTORIAL M06 internal marker reporter; actives raise or lower the signal. In a few lines: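 Cells (HepG2, transiently carrying cis-driven reporter units) receive chemical for 24 h before RNA isolation. Reporter cDNA is PCR-amplified, FAM-labelled by primer extension, HpaI-digested and sized on a capillary analyser.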

Experiment [5] addresses Hypoxia-inducible factor 1-alpha (Homo sapiens) (UniProt Q16665). As to the kind of experiment: ATG_HIF1a_CIS: Attagene CIS-FACTORIAL HepG2 Assay for human Hypoxia Inducible Factor 1 (HIF1A) (AID 2282951). Particulars: HepG2 Attagene cis-factorial HIF1a reporter transcription; actives raise or lower the signal. The essentials: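 Activity is fitted in both directions relative to DMSO. Reporter transcripts are read by RT-PCR, fluorescent primer extension and capillary electrophoresis after 24 h chemical treatment. The cells are HepG2 carrying transiently transfected cis-element-driven reporter units responding to endogenous factors.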

For experiment [6], the target named is Hepatocyte nuclear factor 6 (Homo sapiens) (UniProt Q9UBC0). Put plainly: ATG_HNF6_CIS: Attagene CIS-FACTORIAL HepG2 Assay for human Hepatocyte Nuclear Factor 6 (HNF6) (AID 2282952). To be noted: HepG2 Attagene cis-factorial HNF6 reporter transcription; actives raise or lower the signal. The essentials:
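Cells are HepG2 carrying transiently transfected cis-promoter reporter units. Treatment lasts 24 h, after which reporter transcripts are reverse-transcribed, amplified, FAM-labelled and sized by capillary electrophoresis. DMSO serves as baseline.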

Experiment [7] addresses Heat shock factor protein 1 (Homo sapiens) (UniProt Q00613). As to the kind of experiment: ATG_HSE_CIS: Attagene CIS-FACTORIAL HepG2 Assay for human Heat Shock Transcription Factor 1 (HSE) (AID 2282953). Particulars: HepG2 HSE cis-reporter, Attagene RNA transcription; actives raise or lower the signal. In a few lines:
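Liver-derived HepG2 cells carry transiently introduced multiple reporter units governed by cis promoters. Reporter RNA measured 24 h post-dose through reverse transcription, PCR amplification, fluorescent labelling and capillary electrophoresis, normalised to DMSO.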

The nature of experiment [8]: ATG_MRE_CIS: Attagene CIS-FACTORIAL HepG2 Assay for human Metal Responsive Element (MRE) (AID 2282954). To be noted: HepG2 MRE cis-reporter transcription, Attagene multiplex; actives raise or lower the signal. In a few lines:
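Fluorescent reporter fragments separated by capillary electrophoresis give mRNA induction for the MRE unit after 24 h treatment of transfected HepG2 cells. Endogenous transcription-factor activity is read; DMSO serves as negative control and baseline.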

Hypoxia-inducible factor 1-alpha (Homo sapiens), sequence (Q16665 whole entry, looked up): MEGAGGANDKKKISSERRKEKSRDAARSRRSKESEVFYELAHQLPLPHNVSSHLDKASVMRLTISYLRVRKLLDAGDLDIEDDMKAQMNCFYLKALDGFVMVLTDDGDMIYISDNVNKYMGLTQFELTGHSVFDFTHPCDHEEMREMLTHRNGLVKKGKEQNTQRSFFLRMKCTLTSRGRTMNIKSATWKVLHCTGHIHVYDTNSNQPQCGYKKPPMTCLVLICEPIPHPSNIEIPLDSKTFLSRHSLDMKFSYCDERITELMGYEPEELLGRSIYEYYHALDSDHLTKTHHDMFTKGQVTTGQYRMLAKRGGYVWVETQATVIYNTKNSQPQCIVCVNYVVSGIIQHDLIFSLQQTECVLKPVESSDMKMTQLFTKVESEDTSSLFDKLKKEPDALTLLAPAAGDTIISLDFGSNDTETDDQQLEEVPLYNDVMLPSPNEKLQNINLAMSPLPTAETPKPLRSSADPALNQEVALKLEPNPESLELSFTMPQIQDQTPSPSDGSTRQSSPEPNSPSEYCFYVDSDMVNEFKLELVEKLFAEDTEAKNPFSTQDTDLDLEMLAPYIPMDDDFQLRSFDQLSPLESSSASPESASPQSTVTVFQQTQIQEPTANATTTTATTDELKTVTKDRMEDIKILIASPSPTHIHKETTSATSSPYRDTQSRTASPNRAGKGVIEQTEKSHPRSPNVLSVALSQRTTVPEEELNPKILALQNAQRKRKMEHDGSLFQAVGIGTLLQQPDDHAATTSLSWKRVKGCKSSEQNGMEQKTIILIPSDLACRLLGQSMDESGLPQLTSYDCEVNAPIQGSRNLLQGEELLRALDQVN
Heat shock factor protein 1 (Homo sapiens), sequence (Q00613 whole entry, looked up): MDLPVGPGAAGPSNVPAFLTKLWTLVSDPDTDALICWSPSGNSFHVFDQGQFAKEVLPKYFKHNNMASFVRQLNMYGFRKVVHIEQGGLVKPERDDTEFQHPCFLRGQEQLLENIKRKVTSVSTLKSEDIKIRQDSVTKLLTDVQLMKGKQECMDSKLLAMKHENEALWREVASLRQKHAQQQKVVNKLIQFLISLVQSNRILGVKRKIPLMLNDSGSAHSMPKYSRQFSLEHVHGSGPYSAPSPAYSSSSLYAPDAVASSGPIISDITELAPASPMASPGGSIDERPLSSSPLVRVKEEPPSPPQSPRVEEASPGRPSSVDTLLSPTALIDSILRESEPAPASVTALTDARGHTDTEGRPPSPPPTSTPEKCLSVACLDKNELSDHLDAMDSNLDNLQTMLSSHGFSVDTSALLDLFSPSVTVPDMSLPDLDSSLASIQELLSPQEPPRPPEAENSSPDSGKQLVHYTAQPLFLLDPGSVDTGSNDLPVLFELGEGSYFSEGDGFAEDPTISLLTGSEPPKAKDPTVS
Hepatocyte nuclear factor 6 (Homo sapiens), sequence (Q9UBC0 whole entry, looked up): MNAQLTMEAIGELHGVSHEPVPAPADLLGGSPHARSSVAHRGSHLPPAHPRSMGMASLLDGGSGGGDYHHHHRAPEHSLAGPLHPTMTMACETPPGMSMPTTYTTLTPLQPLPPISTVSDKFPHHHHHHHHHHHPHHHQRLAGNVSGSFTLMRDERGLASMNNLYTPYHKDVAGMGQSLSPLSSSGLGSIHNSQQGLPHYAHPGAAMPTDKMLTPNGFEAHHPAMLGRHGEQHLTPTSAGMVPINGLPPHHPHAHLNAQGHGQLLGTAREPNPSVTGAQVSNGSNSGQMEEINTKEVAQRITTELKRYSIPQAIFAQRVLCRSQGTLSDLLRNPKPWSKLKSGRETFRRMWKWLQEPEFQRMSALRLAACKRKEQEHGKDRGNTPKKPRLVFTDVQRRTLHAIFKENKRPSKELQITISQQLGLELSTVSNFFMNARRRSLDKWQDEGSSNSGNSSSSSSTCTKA

Take `CC(=O)Oc1c(C)c(C)c2c(c1C)CC[C@@](C)(CCC[C@H](C)CCC[C@H](C)CCCC(C)C)O2`: the call in experiment [1], in experiment [2], in experiment [3], in experiment [4], in experiment [5] and in experiment [6] was inactive. Moreover, the outcome in experiment [7] and in experiment [8] was inactive.

`CCCCCCOc1ccc(O)cc1`: the molecule was called inactive in experiment [1], in experiment [2], in experiment [3], in experiment [4], in experiment [5] and in experiment [6]. Further, the AC50 is 11.3 µM (active) in experiment [7] and 47.7 µM (active) in experiment [8].

Take `COc1ccc(C(C)=O)cc1`: the molecule was classed as inactive in experiment [1], in experiment [2], in experiment [3], in experiment [4], in experiment [5] and in experiment [6]. Besides, the outcome in experiment [7] and in experiment [8] was inactive.

Consider `CCCCCCCOC(C)=O`, for which the molecule was called inactive in experiment [1], in experiment [2], in experiment [3], in experiment [4], in experiment [5] and in experiment [6]. Besides, the call in experiment [7] and in experiment [8] was inactive.

Consider `CCC(C)C1CCCCC1=O` (configuration not stated), for which the outcome in experiment [1], in experiment [2], in experiment [3], in experiment [4], in experiment [5] and in experiment [6] was inactive. Further, the call in experiment [7] and in experiment [8] was inactive.

As to `C=CCCCCCCCCC(=O)OCC`, the outcome in experiment [1], in experiment [2], in experiment [3], in experiment [4], in experiment [5] and in experiment [6] was inactive. Also, the call in experiment [7] and in experiment [8] was inactive.

In the case of `CCCc1ccc(N)cc1`, the result in experiment [1], in experiment [2], in experiment [3], in experiment [4], in experiment [5] and in experiment [6] was inactive. Further, the molecule was called inactive in experiment [7] and in experiment [8].

For `CCOC(=O)CC1(C)OCC(C)O1` (configuration not stated), the molecule was called inactive in experiment [1], in experiment [2], in experiment [3], in experiment [4], in experiment [5] and in experiment [6]. In addition, the molecule was called inactive in experiment [7] and in experiment [8].

On to `CCCCCCCCCCCCOCCOS(=O)(=O)O`, for which the result in experiment [1], in experiment [2], in experiment [3], in experiment [4], in experiment [5] and in experiment [6] was inactive. In addition, the outcome in experiment [7] and in experiment [8] was inactive.

For `CC1=CCC(=C(C)C)CC1`, the outcome in experiment [1], in experiment [2], in experiment [3], in experiment [4], in experiment [5] and in experiment [6] was inactive. Besides, the molecule was classed as inactive in experiment [7] and in experiment [8].

As for `CC(=O)OC(C)(C)C`, the call in experiment [1], in experiment [2], in experiment [3], in experiment [4], in experiment [5] and in experiment [6] was inactive. Further, the call in experiment [7] and in experiment [8] was inactive.

`CC1=CC[C@@H]2C[C@H]1C2(C)C`: the molecule was classed as inactive in experiment [1], in experiment [2], in experiment [3], in experiment [4], in experiment [5] and in experiment [6]. The molecule was called inactive in experiment [7] and in experiment [8].

Regarding `O=[N+]([O-])c1cc(N(CCO)CCO)ccc1NCCO`, the molecule was classed as inactive in experiment [1], in experiment [2], in experiment [3], in experiment [4], in experiment [5] and in experiment [6]. Further, the molecule was called inactive in experiment [7] and in experiment [8].

For the molecule `Nc1cc([N+](=O)[O-])ccc1C(=O)O`, the result in experiment [1], in experiment [2], in experiment [3], in experiment [4], in experiment [5] and in experiment [6] was inactive. The AC50 in experiment [7] was 75 µM (active); in experiment [8], 71 µM (active).

For the molecule `CCCCCCCC(=O)N(C)C`, the outcome in experiment [1], in experiment [2], in experiment [3], in experiment [4], in experiment [5] and in experiment [6] was inactive. Also, the call in experiment [7] and in experiment [8] was inactive.

Take `O=C(O)c1cccc(Cl)n1`: the call in experiment [1], in experiment [2], in experiment [3], in experiment [4], in experiment [5] and in experiment [6] was inactive. For the same molecule, the molecule was called inactive in experiment [7] and in experiment [8].

Regarding `NC(=O)NC(N)=O`, the result in experiment [1], in experiment [2], in experiment [3], in experiment [4], in experiment [5] and in experiment [6] was inactive. The outcome in experiment [7] and in experiment [8] was inactive.

Take `ClCCOCCOCCCl`: the molecule was classed as inactive in experiment [1], in experiment [2], in experiment [3], in experiment [4], in experiment [5] and in experiment [6]. The outcome in experiment [7] and in experiment [8] was inactive.

As to `CC(=O)CC(C)(C)C1CCCCC1`, the result in experiment [1], in experiment [2], in experiment [3], in experiment [4], in experiment [5] and in experiment [6] was inactive. Also, the call in experiment [7] and in experiment [8] was inactive.

In the case of `CCCCCCCCCCCCOC(C)=O`, the call in experiment [1], in experiment [2], in experiment [3], in experiment [4], in experiment [5] and in experiment [6] was inactive. Further, the result in experiment [7] and in experiment [8] was inactive.

On to `O=C(O)c1ccco1`, for which the call in experiment [1], in experiment [2], in experiment [3], in experiment [4], in experiment [5] and in experiment [6] was inactive. Besides, the call in experiment [7] and in experiment [8] was inactive.

Turning to `CCCCCCCC1CCCC1=O` (configuration not stated), the outcome in experiment [1], in experiment [2], in experiment [3], in experiment [4], in experiment [5] and in experiment [6] was inactive. Also, the call in experiment [7] and in experiment [8] was inactive.

As for `CC(C)N1C(=O)c2ccccc2C1=O`, the result in experiment [1], in experiment [2], in experiment [3], in experiment [4], in experiment [5] and in experiment [6] was inactive. The call in experiment [7] and in experiment [8] was inactive.

With `CN(C)C(=O)Nc1ccccc1`, the result in experiment [1], in experiment [2], in experiment [3], in experiment [4], in experiment [5] and in experiment [6] was inactive. The outcome in experiment [7] and in experiment [8] was inactive.

In the case of `CCCCCCCCCOS(=O)(=O)O`, the outcome in experiment [1], in experiment [2], in experiment [3], in experiment [4], in experiment [5] and in experiment [6] was inactive. In addition, the outcome in experiment [7] and in experiment [8] was inactive.

As to `[O-]/[N+](=N\O)c1ccccc1`, the result in experiment [1], in experiment [2], in experiment [3], in experiment [4], in experiment [5] and in experiment [6] was inactive. The molecule was classed as inactive in experiment [7] and in experiment [8].

Take `CC/C=C\CCCCO`: the molecule was called inactive in experiment [1], in experiment [2], in experiment [3], in experiment [5], in experiment [6] and in experiment [7]. Besides, the molecule was called inactive in experiment [8].

Take `CCC(C)(C)C1CCC(=O)CC1`: the call in experiment [1], in experiment [2], in experiment [3], in experiment [5], in experiment [6] and in experiment [7] was inactive. In addition, the call in experiment [8] was inactive.

A word on the AC50: it is the midpoint of the concentration-response curve, whichever way the signal moves.

The values above are taken from PubChem BioAssay (EPA / NIEHS).
